Screening data: PubChem BioAssay, National Center for Advancing Translational Sciences (NCATS)
ClpP mod: qHTS Assay for Activators of ClpP; ATP-dependent Clp protease proteolytic subunit (Bacillus subtilis (strain 168)), P80244; Potency, µM (doses to about 57.5 µM), for inactives: at the highest dose activity change, negative = active; hit rate 1.9% among 340,000; purified B. subtilis ClpP, FRET peptide cleavage, 20 min; active means well fitted falling curve with a large enough effect; inconclusive means small, poorly fitted or top-dose-only effect; inactive means no such curve, though single readings can be large or run the other way; further: the source files actives as falling curves though it sought activators and does not explain the sign; nearly all actives have a fitted effect of over 65% in size
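Buffer: 100 mM Tris/HCl pH8, 100 mM KCl, 0.05% low protease BSA, 2.5% glycerol, 0.01% Tween-20. ClpP 10 microg/mL final; 20 min RT; delta FRET normalized to ADEP and DMSO controls.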
GLP1R cytotox: qHTS of GLP-1 Receptor Inverse Agonists: Cytotox Screen. HEK293 cAMP-luciferase reporter cells, luminescence, 24 h. Potency, µM (top dose mostly 38.3 µM), for the others: at the top dose activity change, negative = inhibition, actives largely listed as inhibitors. hit rate 0.13% among 410,000. AID 624418, 2012;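 further: loss of luciferase light is scored as toxicity; on the % scale 0 is the no-effect control and ±100 the full control effect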
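MLSMR compounds, 24 hr on cells at 37 deg C/5% CO2; luminescence after luciferase reagent (12 min RT). Inhibition counted as the undesired cytotoxic outcome.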
GLP1R ag: qHTS of GLP-1 Receptor Agonists; Potency, µM (top dose mostly 45.6 µM), for the others: at the top dose activation, actives largely listed as activators; hit rate 0.007% among 380,000; Glucagon-like peptide 1 receptor (Homo sapiens), P43220; HEK293 GLP-1R CRE-luciferase, luminescence, 4-6 h; cells express a hypersensitive GLP-1R form; AID 624172, 2012; further: % of control where 0% means no effect
Target sequence (P43220 whole entry, looked up): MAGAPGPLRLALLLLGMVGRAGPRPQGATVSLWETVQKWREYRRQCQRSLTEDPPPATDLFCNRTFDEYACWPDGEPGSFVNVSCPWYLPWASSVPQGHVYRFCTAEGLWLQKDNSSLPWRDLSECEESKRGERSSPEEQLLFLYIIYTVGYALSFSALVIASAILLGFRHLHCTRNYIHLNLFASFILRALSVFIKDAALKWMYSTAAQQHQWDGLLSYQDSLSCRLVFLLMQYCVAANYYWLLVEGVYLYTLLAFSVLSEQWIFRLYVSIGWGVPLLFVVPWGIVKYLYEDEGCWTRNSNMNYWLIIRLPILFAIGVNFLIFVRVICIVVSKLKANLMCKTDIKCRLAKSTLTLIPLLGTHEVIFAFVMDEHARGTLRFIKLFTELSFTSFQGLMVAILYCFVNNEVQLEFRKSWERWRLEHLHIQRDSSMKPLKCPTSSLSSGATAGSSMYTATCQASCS
GLP1R inv ag: qHTS of GLP-1 Receptor Inverse Agonists (Inhibition Mode); Potency, µM (titrated, usually from 38.3 µM), inactives show at the highest dose activity change, negative = inhibition, most hits filed as inhibitors; HEK293 GLP-1R CRE-luciferase, luminescence, 24 h; GLP-1R form is constitutively active; hit rate 1.6% among 410,000; further: on the % scale 0 is the no-effect control and ±100 the full control effect; nearly all actives have a fitted effect of over 55% in size
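Cells are plated, allowed 12 hours at 37 deg C, then treated with compounds for 24 hr before luciferase detection reagent is added and luminescence is read after 12 min at room temperature. The HEK293 line carries constitutively active GLP-1R with a cAMP-responsive reporter.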
Starred values were filed as active, the others as inactive; u = inconclusive; x = no result given; ! = not active in a repeat. The list is not random: actives were taken first. Their share in the collection is about 3.2%. Unless noted, the call rests on the fitted dose curve; in most records, active means well fitted curve in the direction sought with a large enough effect; inconclusive means small, poorly fitted or top-dose-only effect, or another doubt; inactive means no such curve, though single readings can be large; an effect the other way counts as inactive or inconclusive. Potency means the concentration at half of the fitted maximal effect.

SMILES	ClpP mod	GLP1R cytotox	GLP1R ag	GLP1R inv ag
COc1ccc(C(=O)N/N=C/c2ccc(OC)c(COc3ccc(F)cc3)c2)cc1	u	3.5%	-28.5%	10µM*
CC(C)(C)c1cc(/C=N/O)cc(C(C)(C)C)c1O	11.1%	-9.9%	-7.9%	10µM*
CC(C)OC(=O)NC(c1ccccc1)C(Cl)(Cl)Cl (centres undefined)	-1.1%	18.3%	10.7%	11.2µM*
C=CCn1c(SCC(=O)NNC(=O)Nc2ccc(C)cc2)nnc1-c1ccccc1	0.8%	-12.2%	7.2%	-26.7%
Cc1cc(-c2ccc(C)c(S(=O)(=O)N(Cc3cccs3)C(C)C)c2)on1	-1.9%	-4.5%	x	12.6µM*
CCOc1ccc(CCNC(=O)c2ccc(Cn3c(=O)c4cccn4c4cccnc43)cc2)cc1	4.5%	0.1%	x	-5.3%
COc1ccc(N2CCN(C(=O)CSc3nnc(-c4cccnc4)n3-c3ccc(F)cc3)CC2)cc1	-1.1%	u	14.0%	-14.9%
CC(=C/c1ccccc1)/C=N/NC(=O)c1nnn(-c2nonc2N)c1CN1CCC(C)CC1	x	-22.6%	14.5%	3.98µM*
Cc1cccc(NS(=O)(=O)c2ccc(NC(=O)CN(c3cc([N+](=O)[O-])ccc3C)S(C)(=O)=O)cc2)c1	-1.7%	u	-28.6%	u
Cc1cccc(OCCCC(=O)N2CCCCCC2)c1C	1.1%	-0.2%	21.2%	8.91µM*
COc1ccc(CN(Cc2ccccc2)C(=O)Nc2ccccc2)cc1COc1ccc(NC(C)=O)cc1	-2.3%	x	x	x
C=CCc1cc(Cl)ccc1OCCNCCOC	x	1.3%	1.9%	u
CC(C)C[C@@H](COc1ccccc1)N1CCN(CCc2ccccc2)CCC1=O	1.9%	0.7%	11.3%	u
O=C(NCC1CCCO1)c1coc2nc3ccccc3nc12 (centres undefined)	19.4%	186.7%	-1.5%	u
CC(=O)NCN1CCN(CNC(C)=O)CC1	25.1µM*	1.3%	1.2%	1.8%
Cc1cc(C)nc(SCC(=O)Nc2ccc3c(c2)OCO3)n1	-0.1%	-6.0%	0.0%	1.2%
CCCCN1CC(c2nc3ccccc3n2CCCCOc2ccccc2C)CC1=O (centres undefined)	-0.1%	u	x	u
O=C(CSCc1ccc(Cl)cc1)NCc1ccc2c(c1)OCO2	-0.4%	-3.5%	-7.2%	8.91µM*
Cc1ccc2oc(C(=O)N(Cc3ccccc3)C3CCS(=O)(=O)C3)c(C)c2c1 (centres undefined)	-0.6%	-20.8%	21.5%	u
CCOC(=O)c1cnn(-c2nc(-c3cccc(F)c3)cs2)c1C(F)(F)F	28.2µM*	8.6%	3.4%	-2.7%
COc1cc(OC)cc(C(=O)Nc2nc(CC(=O)NCc3ccccc3OC)cs2)c1	1.5%	u	-14.0%	10µM*
Cc1c(C#N)c(N)nc2c3c(sc12)NC(=O)CC3c1ccc(Cl)cc1 (centres undefined)	15.8µM*	-3.6%	u	31.0%
CCOc1ccccc1N1CCN(c2nc(N)c(C#N)c(CC#N)c2C#N)CC1	-6.7%	10.3%	9.9%	35.6%
CCOC(=O)C1(CCCc2ccccc2)CCN(Cc2cnn(C)c2)CC1	x	2.8%	13.5%	u
CC(=O)c1c(C)oc2ccc(N(C(=O)Oc3ccccc3)S(=O)(=O)c3ccccc3)cc12	-13.9%	21.1%	x	-2.2%
SMILES	ClpP mod	GLP1R cytotox	GLP1R ag	GLP1R inv ag
O=C(Nc1ccn(CCCN2CCN(Cc3cccc4ccccc34)CC2)c(=O)n1)OCc1ccccc1	0.5%	-6.5%	1.7%	7.94µM*
CCNC(=O)NC(=O)C(C)OC(=O)c1oc2ccc(OC)cc2c1C (centres undefined)	31.6µM*	1.4%	-0.9%	0.0%
C[C@H](NC(=O)c1nc[nH]c1C(=O)NC(c1ccccc1)c1ccccc1)C(=O)OC(C)(C)C	3.7%	0.4%	2.3%	5.62µM*
CSc1nc(=O)[nH]c2nc[nH]c12	-17.2%	x	x	x
CCN(C(=O)CSc1nc2ncccc2[nH]1)c1ccc(C(C)C)cc1	-1.1%	0.8%	x	u
CCc1ccc(-c2cc(C)no2)cc1S(=O)(=O)Nc1ccc(C)cn1	31.6µM*!	-12.7%	-1.6%	11.8%
CCC(C)Oc1cc(-c2ccnc(Nc3cccc(Cl)c3)n2)ccn1 (centres undefined)	-5.2%	8.0%	-10.0%	11.2µM*
